Screen size: about 3,600 compounds; about 900 (25%) were called active. A selection follows. Results with a measured potency or affinity are listed apart. A number with no mark means an inactive call. No rule for the calls is given here.
The compounds below were run against Protein Tat (Human immunodeficiency virus type 1 group M subtype B (isolate HXB2)) (UniProt P04608) (assay: HIV-1 Tat–TAR interaction blockers – biochemical, fluorescence polarization, FAM-labeled TAR RNA, counter-screen for Vif-APOBEC3G degradation inhibitor project, dose response (AID 1117361)). Settings: Tat-TAR RNA binding; series mostly up to 100 µM; inhibition: at the top concentration.

Row | SMILES | outcome | inhibition
1 | CCOC(=O)c1sc2ncnc(N3CCN(C(=O)OCC)CC3)c2c1C | inactive | –
2 | COc1ccc(-c2nc(CS(=O)CC(=O)NCc3ccco3)c(C)o2)cc1 (configuration not stated) | – | 14.2%
3 | CCCCC(O)(CCCC)C(=O)N/N=C(\C)c1ccc(Cl)cc1 | – | 14%
4 | Cc1ccc2nc(SCC(=O)N(CC(C)C)c3c(N)n(CC(C)C)c(=O)[nH]c3=O)[nH]c2c1 | – | 16.9%
5 | COc1ccc(NC(=O)C2CCCN(S(=O)(=O)c3cccnc3)C2)cc1 (configuration not stated) | inactive | –
6 | O=c1[nH]c2ccccc2c(O)c1-[n+]1ccccc1 | – | 4.12%
7 | CCC(C)[C@H](NC(=O)Nc1ccccc1F)C(=O)OC (some centres not stated) | – | 4.12%
8 | COC(=O)C(NC(=O)C(NC(=O)c1ccccc1)C(C)C)C(C)C (configuration not stated) | – | 8.78%
9 | CCOC(=O)c1ccccc1NC(=O)CSc1nccn1C | – | 4.77%
10 | O=[N+]([O-])c1ccc(N2CCN(c3ccc(Cl)nn3)CC2)c(Cl)c1 | – | 2.73%
11 | CCc1ccc(C(=O)Nc2cccnc2Oc2ccc(Cl)cc2)cc1 | inactive | –
12 | Cc1cc(C)cc(OCC(=O)NNC(=O)CN2C(=O)c3ccccc3C2=O)c1 | inactive | –
13 | CC1=CC(C)(C)Nc2ccc(OC(=O)c3cccnc3)cc21 | – | 11.5%
14 | Cc1ccc(C(=O)NNS(=O)(=O)c2ccccc2[N+](=O)[O-])cc1 | – | 9.07%
15 | O=C(Nc1ccccc1[N+](=O)[O-])C1C(c2ccccc2)=C1c1ccccc1 | – | 0.68%
16 | O=C(NN=C1CCCCCC1)c1cccnc1 | inactive | –
17 | O=C(COc1cccc2cccnc12)N1CCc2ccccc2C1 | – | 8.87%
18 | Cc1cc(C)n(CC(=O)NNC(=O)c2ccc(NC(=O)CC#N)cc2)n1 | inactive | –
19 | CN(CCOCCOc1ccc2ccccc2c1)Cc1ccccc1 | inactive | –
20 | Cc1c(C(=O)Nc2ccncc2)oc2c1C(=O)CC(C)(C)C2 | – | 9.46%
21 | CC(C(=O)Nc1ccc(F)c(F)c1F)N1CCCCCC1 (configuration not stated) | – | 6.82%
22 | CCOC(=O)/C(C#N)=C/c1c(OCC)n(CC)c2ccccc12 | inactive | –
23 | COC1=CC(=O)c2c(ccc3ncnc(N)c23)C1=O | inactive | –

Row | SMILES | outcome | inhibition
24 | CCOC(=O)c1cc(-c2ccccc2)n(CC(=O)O)c1C | – | 1.35%
25 | CC(C)n1c(CCC(=O)O)ccc1-c1ccccc1 | – | 18.2%
26 | Cc1c(CN2CCC(CO)(Cc3cccc(C(F)(F)F)c3)CC2)c2ccccc2n1C | – | 3.3%
27 | CCOc1ccc(-n2cnnn2)cc1S(=O)(=O)NCCc1ccc(OC)c(OC)c1 | inactive | –
28 | O=C(CSc1nccc(=O)[nH]1)Nc1ccc2c(c1)OCCO2 | inactive | –
29 | Cc1nc(NC(=O)CN2CCOCC2)sc1-c1ccccc1 | – | 0.68%
30 | C=CCn1c(N2CCCCCC2)nc2c1c(=O)[nH]c(=O)n2C | – | 10.4% [at 50 µM]
31 | Cc1ccc2[nH]c(=O)c(C3C(C#N)=C(N)Oc4c3ccc3cccnc43)cc2c1 (configuration not stated) | – | 3.01%
32 | CC(=O)OC(C)C1C2=C(C(=O)CC1(C)O)C(=O)c1c(ccc(-c3ccc4c(c3O)C(=O)C3=C(C4=O)C(C(C)OC(C)=O)C(C)(O)CC3=O)c1O)C2=O (configuration not stated) | inactive | –
33 | CCNC(=O)C1CC(=O)N(Cc2ccc(F)cc2)C(=Nc2ccc(OC)cc2)S1 (configuration not stated) | inactive | –
34 | N#C/C(C(=O)N1CCOCC1)=C1/SC(Cc2ccccc2)C(=O)N1c1ccccc1 (configuration not stated) | – | 6.08%
35 | CCc1ccc(N/C(SCc2cccc(F)c2)=C(/C#N)C(=O)NCc2ccco2)cc1 | – | 8.19%
36 | Cc1ccc2[nH]c(=O)c(CN(Cc3cccs3)Cc3nnnn3Cc3ccccc3)cc2c1 | – | 20.5%
37 | CCOc1ccc2[nH]c(=O)c(CN(Cc3nnnn3Cc3ccco3)C3CCCCC3)cc2c1 | inactive | –
38 | Cc1ccc2nsnc2c1S(=O)(=O)N(Cc1ccco1)Cc1cc2cccc(C)c2[nH]c1=O | – | 1.36%
39 | CCN(Cc1ccccc1)Cc1nnnn1Cc1ccccc1 | inactive | –
40 | Cc1ccc(-n2ncc(C#N)c2/N=C/N2CCCCCC2)cc1 | – | 4.05%
41 | O=C1OCCC1Sc1nc2ccccc2n1Cc1ccccc1 (configuration not stated) | inactive | –
42 | CCOC(=O)c1ccc(NS(=O)(=O)c2ccc3oc(=O)[nH]c3c2)cc1 | inactive | –
43 | Cn1c(=O)oc2cc(S(=O)(=O)Nc3cccc(C(=O)O)c3)ccc21 | – | 8.19%
44 | COC(=O)c1sc(NC(=O)c2ccc(Cn3cc(Cl)cn3)o2)c(C#N)c1C | – | 25%
45 | CCOc1ccc(/C=C2\SC(=S)N(CCC(=O)O)C2=O)cc1 | – | 0.82%
46 | Cc1ccc(OCCSc2nnc(-c3ccncc3)n2C)cc1 | – | 2.73%

Row | SMILES | outcome | inhibition
47 | CC(Oc1cccc2cccnc12)C(=O)N/N=C/c1ccc2c(c1)OCO2 (configuration not stated) | – | 4.12%
48 | COc1cc(NC(=O)c2noc3c2CCC3)c(OC)cc1Cl | – | 2.34%
49 | O=C(c1cccs1)N1CCN(C/C=C/c2ccccc2)CC1 | – | 2.03%
50 | c1ccc2c(c1)NCC1CCCN21 (configuration not stated) | inactive | –
51 | COc1ccccc1NC(=O)c1oc2ccc(C)cc2c1C | inactive | –
52 | Cc1nnc(-c2cnn(-c3ccccc3)c2N)n1Cc1cccc(C(F)(F)F)c1 | – | 4.05%
53 | CCOC(=O)N1CCC(NC(=O)c2cc3c(C)nc4ccccc4c3o2)CC1 | – | 21.6%
54 | O=C(Nc1ccccc1C(=O)NCC1CCCO1)c1ccccc1 (configuration not stated) | inactive | –
55 | CCNC(=S)Nc1cccc(S(=O)(=O)NC2=NCCC2)c1 | inactive | –
56 | CC(C)Oc1ccc(-c2cc(C(=O)NCCN3CCOCC3)c3ccccc3n2)cc1 | inactive | –
57 | O=C(NCC1CCCO1)c1cc2ccccc2oc1=O (configuration not stated) | inactive | –
58 | O=[N+]([O-])c1ccc(Cl)c(S(=O)(=O)Nc2cccc(S(=O)(=O)NC3=NCCC3)c2)c1 | inactive | –
59 | CCOC(=O)N1CCC(NC(=O)c2cc(C(=O)NCc3cccc(Cl)c3)ccc2CO)CC1 | – | 1.36%
60 | Cc1ccc2cccc(S(=O)(=O)N3CCN(c4ccccc4F)CC3)c2n1 | inactive | –
61 | S=C(N/N=C/c1cccs1)NC1CC2CCC1C2 (configuration not stated) | inactive | –
62 | CC1=C(C(=O)OC(C)C)C(c2ccc(Br)s2)NC(=O)N1C (configuration not stated) | inactive | –
63 | COC(=O)Nc1ccc(C)c2nsnc12 | inactive | –
64 | COc1ccccc1Cn1c(-c2ccccc2OC)nc2ccccc21 | – | 6.14%
65 | CCOc1ccc2nc(SCC(=O)c3cccs3)sc2c1 | inactive | –
66 | CCOC(=O)C1CCN(S(=O)(=O)c2cccc(-c3cn4cccnc4n3)c2)CC1 | – | 8.11%
67 | O=C(Nc1cnn(Cc2ccc(Cl)c(Cl)c2)c1)c1nc2ncccn2n1 | inactive | –
68 | O=C1CC(N2CCOCC2)C(=O)N1c1ccc(Cl)cc1 (configuration not stated) | inactive | –
69 | CCN(CC)S(=O)(=O)c1ccc(/C=C/C(=O)Nc2ccc(N3CCOCC3)cc2)cc1 | – | 5.77%

Row | SMILES | outcome | inhibition
70 | CC(Sc1nnc(C2CC2)n1C)C(=O)Nc1ccc(N2CCOCC2)cc1 (configuration not stated) | – | 5.68%
71 | Cn1c(-c2ccccc2)cnc1SCC(N)=O | – | 2.03%
72 | COc1nc(N(c2ccccc2)c2ccccc2)nc(-n2ccnc2)n1 | – | 25.7%
73 | C(=N\n1cnnc1)/c1ccc2ncccc2c1 | inactive | –
74 | CC(C)OC(=O)CSc1nnc(-c2ccccn2)n1-c1ccccc1 | – | 6.76%
75 | C/C(CC1CC2=C(CC1(C)C)C(C)(C)CCC2)=N\NC(N)=S (configuration not stated) | inactive | –
76 | Cc1nc(NC(=O)COC(=O)CCS(=O)(=O)c2ccccc2Cl)c(Cl)cc1Cl | – | 11.5%
77 | Cc1ccc(NC(=S)NNc2ncc(C(F)(F)F)cc2Cl)cc1 | inactive | –
78 | O=c1c2cnn(-c3ccccc3Cl)c2ncn1Cc1cccnc1 | – | 8.78%
79 | CC1=CC(C)C2C(=O)N(CCCN(C)C)C(=O)C2C1 (configuration not stated) | – | 2.03%
80 | COc1ccc(Nc2nc(N)nc(CSC(=S)N3CCN(c4ccccc4)CC3)n2)cc1 | – | 15.7%
81 | Cc1nc(C)c(C(=O)OCC(=O)Nc2ccc(C)c(C)c2)s1 | inactive | –
82 | O=C(N/N=C/C1CC=CCC1)c1ccccc1O (configuration not stated) | inactive | –
83 | CCc1cccc(CC)c1-n1c(SCC(=O)N2CCCc3ccccc32)nc(O)cc1=O | inactive | –
84 | O=C(Cn1cc2c(n1)CCCC2)N1CCCc2ccccc21 | – | 6.76%
85 | O=C(Cn1ncc2c(=O)oc3ccccc3c21)N1CCCc2ccccc21 | inactive | –
86 | Cc1onc(-c2ccccc2)c1C(=O)N1CCCc2ccccc21 | inactive | –
87 | Cc1nnc(SCC(=O)NCc2cccs2)[nH]c1=O | – | 4.05%
88 | COc1ccc(C(CNCC(=O)Nc2ccccc2F)N(C)C)cc1 (configuration not stated) | inactive | –
89 | O=[N+]([O-])/C(C(Cl)=C(Cl)Cl)=C(/NC1CC1)Sc1ccccc1 | – | 0.82%
90 | O=C1CCCN1c1ccc(S(=O)(=O)N2CCC(c3ccccc3)CC2)cc1 | – | 0.68%
91 | N#C/C(=C/c1cc(Br)cs1)C(=O)NCC1CCCO1 (configuration not stated) | – | 2.03%
92 | Cc1ccc(Cl)cc1N1CCN(C(=O)Cc2cn(C)c3ccccc23)CC1 | – | 4.05%

Row | SMILES | outcome | inhibition
93 | O=C(COc1ccc(Cl)cc1)N1CCN(S(=O)(=O)c2ccc(Cl)cc2)CC1 | – | 11.5%
94 | CC(C)Cn1nc(NC(=O)C(C)(C)C)c2cc3ccccc3nc21 | – | 22.3%
95 | Cc1ccc(C(=O)NNS(=O)(=O)c2ccc(F)cc2)cc1 | – | 1.67%
96 | O=C(CN1CCN(c2ccccc2O)CC1)Nc1ccc2c(c1)CCC2 | – | 1.36%
97 | O=[N+]([O-])c1ccc(NCCCNS(=O)(=O)c2ccc(Cl)cc2)c(Cl)c1 | – | 3.38%
98 | COc1cc([N+](=O)[O-])c(N2CCOCC2)c([N+](=O)[O-])c1OC | inactive | –
99 | O=S(=O)(NCC1CCCO1)c1cc(Br)c(Br)s1 (configuration not stated) | inactive | –
100 | CCCOC(=O)/C(C(N)=NCc1ccccc1)=C(\O)OCCC | – | 9.02%
101 | O=C1CCCC2=C1C(c1cccs1)n1ncnc1N2 (configuration not stated) | – | 9.46%
102 | Cc1cc(C)n2nc(SCC(=O)Nc3ccc(F)cc3)nc2n1 | – | 6.08%
103 | Cc1nnc(NCCc2ccccc2)n(N)c1=O | – | 3.38%
104 | O=C(CCOc1ccccc1)NCC(c1ccco1)N1CCCCC1 (configuration not stated) | – | 8.87%
105 | O=C(NCC(c1ccco1)N1CCCC1)c1cccc(S(=O)(=O)N2CCCCC2)c1 (configuration not stated) | – | 11%
106 | Nc1nc(Nc2ccccc2)sc1C(=O)c1ccccc1 | – | 9.07%
107 | COCCN(Cc1cc2ccccc2[nH]c1=O)C(=O)c1ccccc1OC | – | 4.77%
108 | CCc1ccc2c(c1)cc(C)c1nnc(SCC(=O)Nc3cc(OC)c(OC)cc3C(=O)O)n12 | inactive | –
109 | C=CCOc1ccc(Br)cc1/C=N/O | – | 11.5%
110 | Cc1cccc(C)c1NC(=O)CS(=O)CC(=O)NC1CCN(Cc2ccccc2)CC1 (configuration not stated) | inactive [at 50 µM] | –
111 | CCOC(=O)CC(=O)CSc1ncc(C(=O)OCC)c(N)n1 | inactive | –
112 | CCOC(=O)c1ccc(-n2ncc(C(=O)OCC)c2N)cc1 | inactive | –
